Data from PubChem BioAssay (NCATS).
Results filed as inconclusive are left out. Activity calls are given as the source filed them. Calls follow the shape of the dose curve; as a rule, active = well fitted curve in the direction sought with a large enough effect; inconclusive = small, poorly fitted or top-dose-only effect, or another doubt; inactive = no such curve, though single readings can be large; an effect the other way counts as inactive or inconclusive.

Legend:
[1] = qHTS Assay for Identifying Gametocytocidal Compounds (AID 743244);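 also: actives lower the fluorescent signal which means gametocytes are killed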; conditions: P. falciparum 3D7 stage III-V gametocytes, alamarBlue, 72 h; max response: stronger effect = lower value
Procedure, shortened: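 Fluorescence at Ex 525/Em 598 nm, recorded 24 h after alamarBlue addition, reports residual metabolic activity of 3D7 gametocytes (stages III–V) following 72 h compound exposure at 37 °C, 5% CO2.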

[2] = qHTS assay to identify small molecule inhibitors of chordoma cells - UCH-1 (AID 1259355); also: nearly all actives have a fitted effect of over 55% in size
Procedure, shortened: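 Cells (800/well) were seeded and left overnight at 37 C, 5% CO2, then treated with drugs at 15 concentrations plus a combination mix of auranofin, camptothecin, doxorubicin, rubitecan and topotecan. Viability after 48hr was read by CellTiter-Glo luminescence.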

[3] = qHTS assay to identify small molecule inhibitors of chordoma cells - UCH-2 (AID 1259356); also: series mostly up to about 46 µM
[4] = P-glycoprotein substrates identified in KB-8-5-11 adenocarcinoma cell line, qHTS therapeutic library screen (AID 1346987); conditions: outcome: dose series up to 44.5 µM unless noted; also: series mostly up to about 44 µM; nearly all actives have a fitted effect of over 65% in size
Procedure, shortened: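 KB-8-5-11, a colchicine-selected P-gp-overexpressing KB-3-1 subline, was grown without colchicine for the assay. Cells were seeded at 500 cells/well, dosed in concentration-response and incubated 72 h at 37 degree C, 5% CO2. Viability was read by CellTiter-Glo luminescence.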
% is scaled to controls: 0 for no effect and ±100 for the full control effect.

CCCCC(O)c1ccccc1 (stereo not given)
inactive: max response [1] -2.26% | Potency [2] | Potency [3] | Potency [4]

CN[C@@H]1[C@@H](O[C@H]2O[C@H](CO)[C@@H](N)[C@H](O)[C@H]2O)O[C@H]2C[C@@H](N)[C@@H](O[C@H]3[C@H](O)[C@@H](O)[C@H](N)C[C@@H]3N)O[C@@H]2[C@@H]1O
inactive: max response [1] 4.88% | Potency [2] | Potency [3] | Potency [4]

CC[C@H](C)[C@@H]1NC(=O)[C@H](Cc2ccc(O)cc2)NC(=O)[C@@H](N)CSSC[C@@H](C(=O)N2CCC[C@H]2C(=O)N[C@@H](CC(C)C)C(=O)NCC(N)=O)NC(=O)[C@H](CC(N)=O)NC(=O)[C@H](CCC(N)=O)NC1=O
inactive: max response [1] 0.419% | Potency [2] | Potency [3] | Potency [4]

Nc1nc2c(c(=O)[nH]1)N(C=O)C(CNc1ccc(C(=O)N[C@@H](CCC(=O)O)C(=O)O)cc1)CN2 (stereo not given in full)
inactive: max response [1] 8.32% | Potency [2] | Potency [3] | Potency [4]

CCOC(=O)Oc1c(OC)cc(C(=O)O[C@@H]2C[C@@H]3CN4CCc5c([nH]c6cc(OC)ccc56)[C@H]4C[C@@H]3[C@H](C(=O)OC)[C@H]2OC)cc1OC
inactive: max response [1] 3.15% | Potency [2] | Potency [3] | Potency [4]
